# Test results published in PubChem BioAssay (EPA / NIEHS).
# Results filed as inconclusive are left out. Active and inactive are the calls of the source. Rule for the calls, unless noted: active = hit-call score of the fitted dose curve at least 0.9, where 1 is the maximum; inconclusive = response in the unintended direction; inactive = score below 0.9.
# What was measured:
# [1] = biological target: Estrogen receptor (Homo sapiens) (UniProt P03372); assay: CCTE_Deisenroth_AIME_384WELL_LUC_Shift: CCTE's 384-well Estrogen Receptor Transactivation Assay with AIME metabolic competence data shift (ERTA luciferase; difference in metabolism positive and negative), Deisenroth Lab (AID 2284041; active = hit-call score of the fitted dose curve at least 0.9, where 1 is the maximum; inactive = score below 0.9;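 note: shift is response with S9 minus without S9 so positive means metabolism raised ER signal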)
# Outline: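 Here, parent compounds undergo 2 h phase I metabolism by PB/BNF-induced rat S9 before 24 h transactivation in VM7Luc4E2 cells; the curve models S9-positive minus S9-negative response over a 10-point series.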
# [2] = CCTE_Shafer_MEA_acute_AB: CCTE's Alamar Blue Assay for Cytotoxicity in the Neural Acute Assay, Shafer Lab (AID 2284069);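 note: active compounds lower the viability signal compared with DMSO wells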
# Outline: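 Read-out: resazurin fluorescence (ex 544, em 590 nm) after CTB reagent at 1:6 dilution in fresh media. Cells: primary rat cortical neuron networks, DIV 13 or 15, chemically exposed on MEA plates; DMSO as negative control/baseline.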
# [3] = CCTE_Shafer_MEA_acute_LDH: CCTE's Lactate Dehydrogenase Assay for Cytotoxicity in the Neural Acute Assay, Shafer Lab (AID 2284086);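 note: active means LDH release rises above DMSO vehicle level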
# Outline: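 Primary rat cortical neurons on 48-well MEA plates, treated on day 13 or 15 post-plating. After the 40-min recording with compound, medium LDH release was read by absorbance at 490 nm. Gain of signal was fitted against DMSO negative control.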
# DIO3 (gene 1735) = assay: CCTE_GLTED_hDIO3: CCTE's human Deiodinase 3 (DIO3) Inhibition Assay, Great Lakes Toxicology and Ecology Division (GLTED) Lab (AID 2284055);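 for AC50: potency is for inhibition seen as loss of released iodide signal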
# Outline: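 Cell-free assay with human DIO3 enzyme produced by adenovirus expression; enzyme incubated with test chemical for 3 hours. Liberated iodide then measured by Sandell-Kolthoff absorbance; loss of signal versus DMSO baseline indicates inhibition, run in triplicate.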
# [4] = CCTE_Shafer_MEA_dev_burst_rate: CCTE's Neural Network Formation Assay for Burst Rate, Shafer Lab (AID 2284042; active = hit-call score of the fitted dose curve at least 0.9, where 1 is the maximum; inactive = score below 0.9)
# Outline: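 Rat primary cortical cultures on PEI/laminin MEA; compound from plating, re-dosed at DIV 5, 9 media change. Single-electrode bursts/recording length, well mean of active electrodes; AUC over DIV 5–12 recordings; loss-of-signal vs DMSO.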
# [5] = CCTE_Shafer_MEA_dev_bursting_electrodes_number: CCTE's Neural Network Formation Assay for Number of Bursting Electrodes, Shafer Lab (AID 2284043)
# Outline: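 Primary rat cortical neurons were cultured on PEI-coated 48-well MEA plates (16 electrodes/well) and exposed from plating through day 12, with compound renewed at feeds on DIV 5 and 9. Electrodes bursting ≥1 per 2 min were counted on DIV 5, 7, 9, 12; trapezoidal AUC taken.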
# [6] = CCTE_Shafer_MEA_dev_per_burst_interspike_interval: CCTE's Neural Network Formation Assay for Burst Interspike Interval, Shafer Lab (AID 2284044; active = hit-call score of the fitted dose curve at least 0.9, where 1 is the maximum; inactive = score below 0.9;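 note: mean spike spacing inside bursts as AUC over recordings on days 5 7 9 12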)
# Outline: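 Primary rat cortical neurons on 48-well MEA plates, exposed from day 0 through day 12, treatment renewed at DIV 5 and 9. Within-burst interspike interval recorded days 5, 7, 9, 12, well-averaged, summarised as AUC; negative fit versus DMSO.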
# [7] = CCTE_Shafer_MEA_dev_burst_duration_mean: CCTE's Neural Network Formation Assay for Mean Burst Duration, Shafer Lab (AID 2284045; active = hit-call score of the fitted dose curve at least 0.9, where 1 is the maximum; inactive = score below 0.9;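 for AC50: curve fitted for loss meaning shorter burst duration than DMSO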)
# Outline: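 Primary rat cortical neurons on PEI-coated 16-electrode MEA wells, exposed from plating through day 12 with compound renewed at DIV 5 and 9; spontaneous activity recorded days 5, 7, 9, 12. Well-mean burst duration collapsed as trapezoidal AUC, fitted for loss versus DMSO.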
# [8] = CCTE_Shafer_MEA_dev_interburst_interval_mean: CCTE's Neural Network Formation Assay for Mean Interburst Interval, Shafer Lab (AID 2284046; active = hit-call score of the fitted dose curve at least 0.9, where 1 is the maximum; inactive = score below 0.9;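 note: well-mean interburst interval of bursting electrodes as AUC over four recording days; curve fitted for decrease in interburst interval relative to DMSO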)
# Outline: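 Rat cortical neurons, 1.5 x 10^5 cells/well, 48-well MEA; compound from day 0 through DIV 12, media and treatment renewed DIV 5/9. Recordings DIV 5, 7, 9, 12; well-mean interburst interval → trapezoidal AUC, loss direction vs DMSO.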
# [9] = CCTE_Shafer_MEA_dev_inter_network_spike_interval_mean: CCTE's Neural Network Formation Assay for Mean Inter-network Spike Interval, Shafer Lab (AID 2284047; active = hit-call score of the fitted dose curve at least 0.9, where 1 is the maximum; inactive = score below 0.9)
# Outline: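 Primary rat cortical neurons on PEI-coated 48-well MEAs (16 electrodes/well) were exposed from plating day 0 to DIV 12, with dosing renewed at DIV 5 and 9. Recordings at DIV 5, 7, 9, 12 were collapsed by trapezoidal AUC, loss-of-signal fit vs DMSO.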
# [10] = CCTE_Shafer_MEA_dev_network_spike_number: CCTE's Neural Network Formation Assay for Number of Network Spikes, Shafer Lab (AID 2284048; active = hit-call score of the fitted dose curve at least 0.9, where 1 is the maximum; inactive = score below 0.9;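 note: synchronized bursts across electrodes counted on days 5 7 9 12 and integrated as AUC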)
# Outline: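 Primary rat cortical neurons were seeded at 1.5 x 10^5 cells/well on PEI-coated 16-electrode MEA wells with laminin, exposed from plating day 0, compound renewed at DIV 5 and 9. Network spikes were recorded on days 5, 7, 9, 12 and summarized as trapezoidal AUC versus DMSO.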
# [11] = CCTE_Shafer_MEA_dev_network_spike_peak: CCTE's Neural Network Formation Assay for Mean Number of Electrodes in Network Spike, Shafer Lab (AID 2284049; active = hit-call score of the fitted dose curve at least 0.9, where 1 is the maximum; inactive = score below 0.9)
# Outline: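 Continuous 12-day exposure of rat cortical cultures, starting at plating, on MEA plates. Endpoint: electrodes participating in network-spike peaks, AUC across DIV 5–12, DMSO as negative control.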
# [12] = CCTE_Shafer_MEA_dev_spike_duration_mean: CCTE's Neural Network Formation Assay for Mean Spike Duration, Shafer Lab (AID 2284051; active = hit-call score of the fitted dose curve at least 0.9, where 1 is the maximum; inactive = score below 0.9;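 note: mean network spike duration pooled as area under curve over DIV 5 to 12 recordings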)
# Outline: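 Rat cortical primary cultures, 48-well MEA (16 electrodes/well); compound from plating, renewed DIV 5, 9. Network spike duration (AxIS adaptive detector) recorded DIV 5/7/9/12, combined as trapezoidal AUC; loss direction vs DMSO.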
# [13] = CCTE_Shafer_MEA_dev_network_spike_duration_std: CCTE's Neural Network Formation Assay for Standard Deviation of Network Spike Duration, Shafer Lab (AID 2284052; active = hit-call score of the fitted dose curve at least 0.9, where 1 is the maximum; inactive = score below 0.9;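 note: area under curve of spike duration SD across recording days 5 to 12; hits are decreases in network spike duration SD versus DMSO vehicle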)
# Outline: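 Rat cortical cultures, 1.5 x 10^5 cells/well, exposed continuously from plating to DIV 12 with media/compound renewal at DIV 5, 9. Spontaneous activity recorded DIV 5/7/9/12, AxIS adaptive spike detector; AUC across days; negative direction vs DMSO.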
# [14] = CCTE_Shafer_MEA_dev_per_network_spike_spike_number_mean: CCTE's Neural Network Formation Assay for Mean Number of Spikes in a Network Spike, Shafer Lab (AID 2284053; active = hit-call score of the fitted dose curve at least 0.9, where 1 is the maximum; inactive = score below 0.9)
# Outline: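 Rat cortical primary cultures on 48-well MEA; compound from day 0, re-dosed with full media change DIV 5, 9. Recorded DIV 5, 7, 9, 12; spikes in 0.05 s window at network-spike peak ÷ total network spikes; AUC; loss vs DMSO.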
# [15] = CCTE_Shafer_MEA_dev_AB: CCTE's Alamar Blue Assay for Cytotoxicity in the Neural Network Formation Assay, Shafer Lab (AID 2284083);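 note: resazurin reduction fluorescence as viability of cultured neurons; twelve days of exposure from plating with re-dosing on DIV 5 and 9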
# Outline: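 Rat cortical primary cultures, 1.5 x 10^5 cells/well on MEA; continuous compound exposure over 12 days of network development, re-dosed with full medium change DIV 5 and 9. Alamar Blue fluorescence; loss of signal = cytotoxicity vs DMSO baseline.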
# [16] = CCTE_Shafer_MEA_dev_mutual_information_norm: CCTE's Neural Network Formation Assay for Mutual Information Normalization, Shafer Lab (AID 2284091; active = hit-call score of the fitted dose curve at least 0.9, where 1 is the maximum; inactive = score below 0.9)
# Outline: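 Rat cortical cultures, 48-well MEA, continuous exposure DIV 0–12 with full media/compound change DIV 5 and 9. Readout: inter-electrode mutual information, AxIS adaptive spike detection; AUC across DIV 5/7/9/12 recordings; DMSO baseline, negative fitting direction.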
# [17] = CCTE_Shafer_MEA_dev_correlation_coefficient_mean: CCTE's Neural Network Formation Assay for Mean Correlation Coefficient, Shafer Lab (AID 2284093; active = hit-call score of the fitted dose curve at least 0.9, where 1 is the maximum; inactive = score below 0.9)
# Outline: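 Rat cortical cultures, 1.5 x 10^5 cells/well, dosed from day 0 for 12 days. Spontaneous spikes recorded DIV 5/7/9/12; electrode-pair correlation coefficients averaged, AUC taken. Fit in loss direction vs DMSO.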
# [18] = CCTE_Shafer_MEA_dev_per_network_spike_spike_percent: CCTE's Neural Network Formation Assay for Percent of Spikes in a Network Spike, Shafer Lab (AID 2284054; active = hit-call score of the fitted dose curve at least 0.9, where 1 is the maximum; inactive = score below 0.9)
# Outline: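 Primary rat cortical neurons on 16-electrode MEA wells (PEI-coated, laminin at plating), exposed from day 0 with renewal at DIV 5 and 9; spikes within 0.05 s of network-spike peaks over total spikes, AUC across days 5, 7, 9, 12.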
# [19] = CCTE_Shafer_MEA_dev_LDH: CCTE's Lactate Dehydrogenase Assay for Cytotoxicity in the Neural Network Formation Assay, Shafer Lab (AID 2284068);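 note: exposure for twelve days from plating with re-dosing on DIV 5 and 9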
# Outline: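 Rat cortical primary neurons, MEA culture; dosing day 0–12, full medium plus compound exchange DIV 5, 9. Read-out: LDH enzyme activity, spectrophotometric. DMSO = negative control/baseline; signal loss → cytotoxicity.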
# Sequence of Estrogen receptor (Homo sapiens) (P03372 whole entry, looked up): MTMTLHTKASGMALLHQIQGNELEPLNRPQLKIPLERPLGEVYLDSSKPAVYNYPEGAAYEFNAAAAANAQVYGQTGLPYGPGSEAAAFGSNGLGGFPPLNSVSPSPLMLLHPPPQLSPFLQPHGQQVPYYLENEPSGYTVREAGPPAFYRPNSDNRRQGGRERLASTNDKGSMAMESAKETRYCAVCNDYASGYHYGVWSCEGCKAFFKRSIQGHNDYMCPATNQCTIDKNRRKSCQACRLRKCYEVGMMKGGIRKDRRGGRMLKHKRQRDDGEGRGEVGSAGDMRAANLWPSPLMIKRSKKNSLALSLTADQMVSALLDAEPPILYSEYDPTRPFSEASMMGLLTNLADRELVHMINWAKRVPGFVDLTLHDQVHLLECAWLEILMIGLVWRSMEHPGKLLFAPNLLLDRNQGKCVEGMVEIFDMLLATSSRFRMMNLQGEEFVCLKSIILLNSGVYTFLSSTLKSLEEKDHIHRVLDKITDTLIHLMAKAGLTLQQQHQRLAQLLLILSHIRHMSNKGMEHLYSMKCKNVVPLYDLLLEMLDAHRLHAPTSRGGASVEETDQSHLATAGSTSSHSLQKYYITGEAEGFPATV
structure (smiles),measurement,setting,value
OCCO,outcome,[1],inactive
COc1cccc([C@H](O)C2CCN(CCc3ccc(F)cc3)CC2)c1OC,outcome,[1],inactive
same,outcome,[2],inactive
same,outcome,[3],inactive
Cc1cn([C@H]2C[C@H](N=[N+]=[N-])[C@@H](CO)O2)c(=O)[nH]c1=O,outcome,[1],inactive
O=C(Nc1ccc(Cl)cc1)Nc1ccc(Cl)c(Cl)c1,outcome,[1],inactive
CC[C@H](NC(=O)c1cc(F)ccc1NS(=O)(=O)c1cccc2cccnc12)c1ccccc1,outcome,[1],inactive
O=C(O)c1ccccc1-n1cc(C(=O)O)c(=O)c2cc(Nc3c(F)cc(F)cc3Cl)c(Cl)cc21,outcome,[2],inactive
same,outcome,[3],inactive
CC(O)CC(C)(C)O (stereo unspecified),outcome,[2],inactive
same,outcome,[3],inactive
COc1cc(C(=O)NC2CCN(C)CC2)ccc1Nc1ncc2c(n1)N(C1CCCC1)CC(F)(F)C(=O)N2C,outcome,[2],inactive
same,outcome,[3],inactive
CC(=O)N1CCN(c2ccc(OC[C@H]3CO[C@](Cn4ccnc4)(c4ccc(Cl)cc4Cl)O3)cc2)CC1,outcome,[2],inactive
same,outcome,[3],inactive
CC(C)(C)c1csc(-c2cc3cc(OCc4ccccc4CC(=O)O)ccc3o2)n1,AC50,DIO3 (gene 1735),148 µM (active)
NCc1cccc(C2CCN(C(=O)c3ccc(C#Cc4ccccc4F)o3)CC2)c1,AC50,DIO3 (gene 1735),23.3 µM (active)
same,outcome,[2],inactive
same,outcome,[3],inactive
O=C1O[C@H]([C@@H](O)CO)C(O)=C1O,outcome,[4],inactive
same,outcome,[5],inactive
same,outcome,[6],inactive
same,outcome,[7],inactive
same,outcome,[8],inactive
same,outcome,[9],inactive
same,outcome,[10],inactive
same,outcome,[11],inactive
same,outcome,[12],inactive
same,outcome,[13],inactive
same,outcome,[14],inactive
same,outcome,[2],inactive
same,outcome,[15],inactive
same,outcome,[3],inactive
same,outcome,[16],inactive
same,outcome,[17],inactive
Cc1cc2c(cc1C(F)(F)F)N(C(=O)Nc1ccc(Oc3cccnc3C)nc1)CC2,outcome,[2],inactive
same,outcome,[3],inactive
CCCCCCCCCCCC[N+](C)(C)C,AC50,DIO3 (gene 1735),119 µM (active)
Oc1ccccc1,outcome,[4],inactive
same,outcome,[6],inactive
same,AC50,[7],6.18 µM (active)
same,outcome,[8],inactive
same,outcome,[9],inactive
same,outcome,[10],inactive
same,outcome,[11],inactive
same,outcome,[12],inactive
same,outcome,[13],inactive
same,outcome,[14],inactive
same,outcome,[18],inactive
same,outcome,[19],inactive
same,outcome,[16],inactive
same,outcome,[17],inactive
CN(C)C(=O)C1(N2CCCCC2)CCN(CC[C@@]2(c3ccc(Cl)c(Cl)c3)CN(C(=O)c3ccccc3)CCO2)CC1,outcome,DIO3 (gene 1735),inactive
same,outcome,[2],inactive
same,outcome,[3],inactive
CC[C@@H]1C[C@H](N(Cc2cc(C(F)(F)F)cc(C(F)(F)F)c2)C(C)=O)c2cc(C(F)(F)F)ccc2N1C(=O)OC(C)C,outcome,[2],inactive
CN(C)c1ccc(C(=C2C=CC(=[N+](C)C)C=C2)c2ccc(N(C)C)cc2)cc1,AC50,DIO3 (gene 1735),22.6 µM (active)
same,AC50,[2],11.2 µM (active)
same,AC50,[3],7.76 µM (active)
NC(=O)c1nc(-c2cccc(-c3cc(F)ccc3OCC(F)(F)C(F)(F)F)c2)n[nH]1,AC50,DIO3 (gene 1735),182 µM (active)
same,outcome,[2],inactive
same,outcome,[3],inactive
Clc1ccccc1C(c1ccccc1)(c1ccccc1)n1ccnc1,outcome,[4],inactive
same,outcome,[6],inactive
same,outcome,[7],inactive
same,outcome,[8],inactive
same,outcome,[9],inactive
same,outcome,[10],inactive
same,outcome,[11],inactive
same,outcome,[12],inactive
same,outcome,[13],inactive
same,outcome,[14],inactive
same,outcome,[18],inactive
same,outcome,[2],inactive
same,outcome,[3],inactive
same,outcome,[16],inactive
same,outcome,[17],inactive
CO[C@H]1/C=C/O[C@@]2(C)Oc3c(C)c(O)c4c(O)c(c(/C=N/N5CCN(C)CC5)c(O)c4c3C2=O)NC(=O)/C(C)=C\C=C\[C@H](C)[C@H](O)[C@@H](C)[C@@H](O)[C@@H](C)[C@H](OC(C)=O)[C@@H]1C,outcome,[2],inactive
same,outcome,[3],inactive
CC1=CC(=O)/C(=C(/C)O)C(=O)O1,outcome,[2],inactive
same,outcome,[3],inactive
c1ccc2n[nH]nc2c1,outcome,[2],inactive
same,outcome,[3],inactive
O=CCCCC=O,AC50,DIO3 (gene 1735),9.03 µM (active)
CCOC(=O)O[C@H](C)OC(=O)c1ccc2c(c1)cc(C(=O)NC1CCN(C(C)C)CC1)n2Cc1cc(-c2ccc(Cl)s2)on1,AC50,DIO3 (gene 1735),1.16 µM (active)
CCCCCCCCCCCCO,AC50,DIO3 (gene 1735),82.6 µM (active)
same,outcome,[2],inactive
CN(C[C@@H](CC[N+]12CCC(C3CCCCC3)(CC1)CC2)c1ccc(Cl)c(Cl)c1)C(=O)c1cc(C(F)(F)F)cc(C(F)(F)F)c1,AC50,DIO3 (gene 1735),81.9 µM (active)
same,AC50,[2],20 µM (active)
same,outcome,[3],inactive
C[C@]12CC[C@@H]3c4ccc(O)cc4CC[C@H]3[C@@H]1CC[C@H]2O,outcome,[2],inactive
